Laboratory results from PubChem BioAssay (NCI).
About 83,000 compounds went through this panel and 20% of them were active in at least one assay; those are over-represented in the sample as a whole.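 Growth was measured after 48 h exposure to one concentration of compound in 96-well plates. Values under 10 count as active.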 The source made the active and inactive calls.

Tested on: M14 melanoma
Experiment: NCI-60 one-dose screen, 48 h (100 = growth as untreated, 0 = no growth, -100 = all killed)
Details: 10 µM unless noted

SMILES | growth
CC1(C)NCCC[C@]2(C)[C@H]3CC=C4[C@@H]5C[C@](C)(COC(=O)c6ccccc6C(=O)O)CC[C@]5(C)CC[C@@]4(C)[C@]3(C)CC[C@@H]12 | 69.3% (inactive)
COc1ccccc1Nc1nnc(COc2ccc(CNC(=O)CCCC/C=C/C(C)C)cc2OC)o1 | 95.4% (inactive)
CCCCCCCCCCCCCCCCC(=O)O.CCCCCCCCCCCCCCCCCC(=O)O.CCCCCCCCCCCCCCCCCC(=O)O.CCCCCCCCCCCCCCCCCC(=O)O.CCCCCCCCCCCCCCCCCC(=O)O.CO[CH-]OC12COC1CC(O)C1(C)C(O)C(OC(C)O)C3=C(C)C(OC(=O)C(O)C([NH-])c4ccccc4)CC(O)(C(OC(=O)c4ccccc4)C21)C3(C)C.[Cu+].[Zn].[Zn].[Zn].[Zn].[Zn] (stereo unspecified) | 35.5% (inactive)
Cc1c(CN(C)C)cc(C(C)C)cc1C(C)C | 108% (inactive)
COC1=C(OC)C(=O)c2ccccc2C1=O | 105% (inactive)
COc1ccc(C(=O)CN2C(=O)NC(c3ccccc3)(c3ccccc3)C2=O)cc1 | 103% (inactive)
CCNc1nnc(COc2ccc(CNC(=O)CCCC/C=C/C(C)C)cc2OC)o1 | 102% (inactive)
CC(C)OC(=O)[C@H](C)N[P@@](=O)(OC[C@@]1(C)O[C@@H](n2cc(F)c(N)nc2=O)C[C@@H]1O[P@](=O)(N[C@@H](C)C(=O)OC(C)C)Oc1ccccc1)Oc1ccccc1 | 91.6% (inactive)
CC[C@@H](C)/C=C(C)/C=C/C(=O)c1c(O)c(-c2ccc(OC(=O)[C@@]34CC[C@@](C)(C(=O)O3)C4(C)C)cc2)cn(O)c1=O | -35.8% (active)
C=C1CCC2C3(C)COC(c4ccccc4)OC3CCC2(C)C1C/C=C1/C(=O)OCC1O (stereo unspecified) | 80.6% (inactive)
COc1cc(-c2nc(/C=C3/C(=O)Nc4ccccc43)c3ccccn23)cc(OC)c1OC | 77.6% (inactive)
COc1ccc(Cn2cc3c(c2-c2ccccc2)CCc2cnoc2-3)cc1OC | 30.5% (inactive)
COc1ccc(Cn2cc3c(c2)-c2oncc2CC3)cc1OC | 4.9% (active)
Cc1cc(CSc2ccc(Cl)cc2)ccc1N | 101% (inactive)
O=C(/C=C1\C(=O)N(Cc2ccccc2)c2ccccc21)c1ccc(OCCN2CCCCC2)cc1 | 37.9% (inactive)
CCCCN(CCCC)CC(O)CN(CC)CC (stereo unspecified) | 95% (inactive)
COc1ccc(/C=C2\CCCC3=C2N=C2SC=NN2C3c2ccc(OC)c(OC)c2)cc1OC (stereo unspecified) | 47.5% (inactive)
CC1(c2ccc(Br)cc2)NC(=O)NC1=O (stereo unspecified) | 103% (inactive)

SMILES | growth
COc1ccc(Cn2cc3c(c2-c2ccc(OC)cc2)CCc2cnoc2-3)cc1 | 1.32% (active)
Cc1ccc(C(=O)NN)cc1 | 113% (inactive)
O=S(=O)(O)c1ccc2c(c1)Sc1cc(S(=O)(=O)O)ccc1O2 | 107% (inactive)
NNC(=S)N1N=C(c2cc3ccccc3o2)CC1c1c[nH]c2ccccc12 (stereo unspecified) | 52.1% (inactive)
O=C(O)c1occ(Cl)c1Cl | 114% (inactive)
Cc1nnc(-c2cc3c(ccc4ccccc43)oc2=O)c2cn(-c3ccc(Cl)cc3)nc12 | 98.1% (inactive)
O=C(/C=C/c1c[nH]c2ccccc12)c1cc2ccccc2o1 | 84.2% (inactive)
C=CCN(C)C | 107% (inactive)
Cc1c(C(N)=O)sc2c1c(=O)n(Cc1ccccc1)c1nnc(S(C)(=O)=O)n21 | 76% (inactive)
COc1ccc(/C=C2\SC(=O)N(Cc3cc(=O)oc4ccc(OC)cc34)C2=O)cc1 | 92.7% (inactive)
CCCCCC(=C/c1ccccc1)/C=N/N=C(N)N | -64.5% (active)
CC1(C)Oc2cc3oc(=O)ccc3cc2C[C@@H]1OCCOS(=O)(=O)c1ccc(C#N)cc1 | 98.4% (inactive)
CC1=C[C@@H]2c3c(c(O)c(O)c4oc5cc(O)cc(O)c5c(=O)c34)[C@@H](c3cc(O)c(O)c4oc5cc(O)cc(O)c5c(=O)c34)[C@@H]2C(C)(C)C1 | -47% (active)
C=C(C)[C@@H]1CC[C@]2(COC(=O)c3ccccc3C(=O)O)CC[C@]3(C)[C@H](CC[C@@H]4[C@@]5(C)CCCNC(C)(C)[C@@H]5CC[C@]43C)[C@@H]12 | 61.7% (inactive)
COC(=O)Nc1nc2ccc(C(=O)c3ccccc3N(C)C3COC3)cc2[nH]1 | 12.8% (inactive)
COc1ccccc1Cn1cc2c(c1)-c1oncc1CC2 | 14.4% (inactive)
CC([C@H]1CC=C2C3CCC4=C[C@@H](N(C)C)CC[C@]4(C)C3CC[C@@]21C)N(C)C (stereo partly specified) | -56.8% (active)
O=C1c2ccccc2CCc2ccccc21 | 96.2% (inactive)
